Compounds with a hit are over-represented: about 6.7% of the library has one in this group of screens.
Tcruzi prolif = blocks T. cruzi growth in NIH3T3 culture; T. cruzi beta-gal in NIH3T3, GalScreen luminescence, 90 h; inhibition, % at 8.34 µM; hit rate 5.9% among 77,000; AID 624255;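 active = mean inhibition above about 93%, with at least 55% of replicates each passing it, limit read from the data, passing the limit was not always enough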
C diff HTS = inhibitors of Clostridium difficile growth; Clostridium difficile clinical isolate growth, OD600, 24 h; active compounds read low; growth activity, negative = inhibition, % at 16 µg/mL (by protocol); hit rate 0.25% among 86,000; AID 1259249;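 active = mean growth activity at or below -80% and every replicate also at or below -80%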;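 also: 0% = DMSO wells and -100% = levofloxacin 16 µg/mL wells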
Pf Dd2 inh = blocks growth of Plasmodium falciparum Dd2 parasites; hit rate 2.3% among 94,000; P. falciparum Dd2 growth, SYBR Green, 72 h; active compounds read low; activity change, % at 10 µM; in the data active = activity change below about -80%
The depositor's hits bear a star; · = no result given; ! = not confirmed by another sample.

SMILES	Tcruzi prolif	C diff HTS	Pf Dd2 inh
C/C=C/c1ccc([C@@H]2[C@H](CO)N(CC3CC3)C23CN(C(=O)c2ccc4c(c2)OCO4)C3)cc1	·	22.5	-82.5*
CC(C)NC(=O)Nc1ccc2c(c1)C(=O)N([C@@H](C)CO)C[C@@H](C)[C@@H](CN(C)S(=O)(=O)c1ccccc1)O2	5.5	3.1	-12.6
COCC(=O)Nc1ccc2c(c1)OC[C@H](C)N(C(=O)Cc1ccccn1)C[C@H](C)[C@H](OC)CN(C)C2=O	-8.4	-1.4	23.6
O=C(C[C@H]1CC[C@H]2[C@@H](COC[C@H](O)CN2CC2CCCCC2)O1)NCc1ccc(F)cc1	56.5	1.7	·
C[C@@H](NC(=O)C[C@@H]1CC[C@H]2[C@@H](COC[C@H](O)CN2C(=O)Nc2ccccc2)O1)c1ccccc1	46.9	·	15.1
COc1ccc(S(=O)(=O)Nc2ccc3c(c2)CC(=O)N([C@H](C)CO)C[C@H](C)[C@H](CN(C)C(=O)Nc2cccc4ccccc24)O3)cc1	-26.3	-6.9	-5.9
COc1ccc(-c2cnc3c(c2)C(=O)N([C@H](C)CO)C[C@H](C)[C@@H](CN(C)C(=O)NC2CCCC2)O3)cc1	18.0	0.2	-31.4
Cc1ccc(S(=O)(=O)N(C)C[C@H]2Oc3c(NC(=O)Nc4cccc5ccccc45)cccc3C(=O)N([C@H](C)CO)C[C@H]2C)cc1	·	-2.9	-40.1
C[C@@H]1CN([C@@H](C)CO)C(=O)Cc2cc(NC(=O)Cc3ccccc3)ccc2O[C@@H]1CN(C)S(C)(=O)=O	37.0	0.6	-14.4
C[C@@H]1CN([C@H](C)CO)C(=O)Cc2cc(N(C)C)ccc2O[C@H]1CN(C)Cc1ccc2c(c1)OCO2	42.1	-5.3	16.0
CN1C(=O)c2cc(NC(=O)C3CC3)ccc2OC[C@@H]2O[C@@H](CC(=O)NCCN3CCCC3)CC[C@H]21	27.7	1.4	-18.1
CC(C)C#Cc1ccc2c(c1)O[C@H](CN(C)C(=O)C1CCCCC1)[C@@H](C)CN([C@H](C)CO)S2(=O)=O	67.9	19.4	-57.5
CCC(=O)N(C)C[C@@H]1Oc2ncc(/C=C/c3ccccc3)cc2C(=O)N([C@H](C)CO)C[C@@H]1C	16.1	-2.3	3.7
COc1ccc(S(=O)(=O)N(C)C[C@@H]2OCCCC[C@H](C)Oc3ccc(NC(=O)Nc4cccc5ccccc45)cc3C(=O)N([C@@H](C)CO)C[C@H]2C)cc1	18.2	0.5	-89.2*
C[C@@H]1CN([C@H](C)CO)C(=O)c2cccc(NS(=O)(=O)c3ccccc3)c2O[C@H]1CN(C)Cc1ccc(Oc2ccccc2)cc1	50.3	14.7	-86.0*
O=C(NC1CCC1)[C@@H]1[C@@H](CO)[C@@H]2Cn3c(cccc3=O)[C@@H]2N1CCc1ccccc1	40.7	-2.4	·
Cc1ccc(S(=O)(=O)N(C)C[C@H]2OCCCC[C@H](C)Oc3ccc(NC(=O)c4ccccc4)cc3C(=O)N([C@@H](C)CO)C[C@H]2C)cc1	-40.3	·	-86.2*
C[C@H](CO)N1C[C@H](C)[C@@H](CN(C)S(=O)(=O)c2cccs2)OCCCC[C@H](C)Oc2ccc(NC(=O)Nc3ccc(F)cc3)cc2C1=O	79.3	2.7	-63.1
O=S(=O)(c1ccc(F)cc1)N1CCCCN2[C@H](CO)[C@@H](c3ccc(C#CC4CC4)cc3)[C@@H]2C1	43.5	-1.4	-9.0
C[C@@H]1CCCCO[C@H](CN(C)S(=O)(=O)c2ccc(Cl)cc2)[C@H](C)CN([C@@H](C)CO)C(=O)c2cc(NC(=O)c3ccccc3)ccc2O1	100.8	5.9	-73.6
O=C(C[C@@H]1CC[C@H](NC(=O)c2ccccc2)[C@H](CO)O1)NCc1ccncn1	-24.8	0.5	-11.6
C[C@@H]1CCCCO[C@@H](CN(C)Cc2ccc(Cl)c(Cl)c2)[C@H](C)CN([C@@H](C)CO)C(=O)c2cc(NC(=O)C3CCCCC3)ccc2O1	78.7	-3.4	-57.2
COc1ccc(NC(=O)Nc2cccc3c2O[C@H](CN(C)Cc2ccc(C(=O)Nc4ccccc4N)cc2)[C@@H](C)CN([C@H](C)CO)C3=O)cc1	·	11.3	-83.5*
CCCNC(=O)N1CC2(CN(C(=O)C3CCC3)C2)c2c([nH]c3cc(OC)ccc23)[C@@H]1CO	·	-5.4	-83.6*
C/C=C/c1ccc2c(c1)O[C@H](CN(C)C(=O)c1ccc(F)cc1)[C@H](C)CN([C@H](C)CO)S2(=O)=O	44.2	-1.6	-7.9
SMILES	Tcruzi prolif	C diff HTS	Pf Dd2 inh
CN(C)CC(=O)N1CCCCN2[C@H](C1)[C@@H](c1ccc(-c3cccnc3)cc1)[C@@H]2CO	64.5	6.7	-30.1
COc1cccc(C#Cc2ccc3c(c2)O[C@@H](CN(C)C(=O)c2ccccn2)[C@H](C)CN([C@H](C)CO)S3(=O)=O)c1	119.2*	-2.9	-78.7
CS(=O)(=O)N1[C@H](C#N)[C@H](c2ccccc2-c2ccccc2)[C@H]1CO	·	-10.1	-94.2*
CCC(=O)Nc1ccc2c(c1)OC[C@@H](C)N(C(=O)c1cccnc1)C[C@H](C)[C@H](OC)CN(C)C2=O	-18.3	·	36.8
COC(=O)C[C@@H]1CC[C@@H]2[C@H](COc3ccc(NS(=O)(=O)c4cccc(F)c4)cc3C(=O)N2C)O1	36.2	1.1	-7.1
COc1ccc(CN(C)C[C@@H]2OCCCC[C@@H](C)Oc3ccc(NC(=O)Nc4ccc(OC)cc4)cc3C(=O)N([C@@H](C)CO)C[C@H]2C)cc1	83.5	·	-50.6
CC(C)C#Cc1ccc2c(c1)O[C@H](CN(C)C(=O)c1ccccn1)[C@@H](C)CN([C@H](C)CO)S2(=O)=O	61.3	12.8	-38.8
COc1ccc(NC(=O)Nc2ccc3c(c2)C(=O)N([C@@H](C)CO)C[C@@H](C)[C@H](CN(C)S(=O)(=O)c2ccc(C)cc2)OCCCC[C@H](C)O3)cc1	-4.9	·	-74.5
CN(C)C(=O)c1ccc(-c2cccc(-c3nc(C(=O)NC4CCCC4)cc4c3[C@@H](CCO)N([S@](=O)C(C)(C)C)C4)c2)cc1	72.0	·	-74.3
CC(=O)N1CC[C@@H]2[C@@H](CO)Nc3ccc(C#Cc4ccccc4F)cc3[C@@H]21	81.4	-0.6	-82.6*
COc1ccc2c3c(n(C)c2c1)[C@@H](CO)N(C(=O)C1CC1)CC31CCN(C(=O)CN(C)C)CC1	·	-4.0	-84.3*
C[C@@H]1CCCCO[C@H](CN(C)C(=O)c2ccccc2)[C@@H](C)CN([C@@H](C)CO)C(=O)c2cc(NC(=O)Nc3ccc4c(c3)OCO4)ccc2O1	35.7	3.6	-81.3*
COc1ccc(CN2C[C@@H](O)COC[C@H]3O[C@H](CC(=O)NCCN4CCCC4)CC[C@@H]32)cc1	-10.4	-7.7	0.1
COc1cccc(NC(=O)N2CC(=O)N3[C@H](CO)[C@@H](c4ccc(C#CCC5CCCC5)cc4)[C@H]3C2)c1	·	61.9	-90.9*

Bioassay records: PubChem BioAssay, Broad Institute
